High-throughput results from PubChem.
An excerpt weighted towards active compounds, which were near 22% of everything screened.
Cycloheximide cs: affects cycloheximide protein synthesis inhibition readout, counter-screen | max response, % | AID 2314 | actives 12% (n = 300,000) | cell reporter, cycloheximide protein synthesis inhibition counterscreen; in the data active = max response mostly above about 13%, no sharp cut-off; inactive = mostly below about 14%; note: read at 38.3 µM for the half of the compounds with a filed dose; 0% is about no effect
LmPK inh: blocks Leishmania mexicana pyruvate kinase activity; AID 1721; purified LmPK, Kinase-Glo ATP luminescence, 1 h; Potency, µM (doses to about 57.5 µM), for the others: at the highest dose activity change, negative = inhibition, actives largely listed as inhibitors; actives 0.37% (n = 290,000); note: potency is the fitted concentration of half-maximal effect; % is set by controls: 0 for no effect and ±100 for the full control effect
Target sequence (Q27686 whole entry, looked up): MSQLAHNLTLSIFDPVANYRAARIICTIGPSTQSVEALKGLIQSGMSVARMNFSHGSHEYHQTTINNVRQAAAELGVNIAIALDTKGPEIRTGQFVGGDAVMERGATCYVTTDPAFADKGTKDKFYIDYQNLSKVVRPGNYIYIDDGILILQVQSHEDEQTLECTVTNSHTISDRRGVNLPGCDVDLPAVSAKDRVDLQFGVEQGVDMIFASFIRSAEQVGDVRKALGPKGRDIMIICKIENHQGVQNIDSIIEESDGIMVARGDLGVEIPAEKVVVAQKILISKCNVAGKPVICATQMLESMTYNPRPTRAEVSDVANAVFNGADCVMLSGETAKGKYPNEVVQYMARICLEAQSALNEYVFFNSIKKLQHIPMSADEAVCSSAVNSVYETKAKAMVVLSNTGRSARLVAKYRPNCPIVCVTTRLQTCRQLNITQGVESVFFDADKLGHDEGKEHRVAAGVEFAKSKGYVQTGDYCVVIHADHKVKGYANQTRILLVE
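Purified LmPK (0.1 nM) with 0.5 mM PEP and 0.1 mM ADP in imidazole buffer pH 7.2 with MgCl2/KCl, 1 h at room temperature. ATP formed was read by luciferase luminescence and normalized to no-enzyme and uninhibited controls.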
Pf growth 48h: inhibits P. falciparum growth in the first generation, 48 h; P. falciparum luciferase growth in erythrocytes, 48 h; actives 5.9% (n = 310,000); AID 504832; Potency, µM (series often up to 28.7 µM), inactives show at the highest dose activity change, negative = inhibition, usual class: inhibitors; note: potency is the fitted concentration of half-maximal effect; % is set by controls: 0 for no effect and ±100 for the full control effect
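Erythrocytes infected with P. falciparum carrying an integrated firefly luciferase reporter (2% hematocrit, 0.1% parasitemia final) were exposed to compounds in RPMI 1640 with 0.5% Albumax at 37 C, 5% CO2. Growth inhibition was scored as reduced luminescence.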
Pf growth 96h: P. falciparum growth inhibition at 96 hour, primary screen for plastid delayed-death inhibitors | actives 6.9% (n = 320,000) | P. falciparum luciferase reporter growth, 96 h | Potency, µM (highest dose often 28.7 µM), without a hit: at the highest dose activity change, negative = inhibition, most hits filed as inhibitors; note: potency is the fitted concentration of half-maximal effect; % is set by controls: 0 for no effect and ±100 for the full control effect
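Erythrocytes infected with luciferase-expressing P. falciparum were dispensed at 2% hematocrit and 0.05% parasitemia (final), then incubated with compounds 96 hours at 37 C in 5% CO2. Luminescence after detection reagent addition reported growth.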
Shiga inhibitor: blocks Shiga toxin action in Vero cells | Vero cells, Shiga toxin protein synthesis inhibition reporter | inhibition, % at 38.7 µM | actives 9.2% (n = 290,000) | AID 2315; in the data active = inhibition mostly above about 28%, no sharp cut-off; inactive = mostly below about 43%; note: 0% is about no effect
Starred values were filed as active, the others as inactive; i = inactive; ? = inconclusive; . = no result shown; + = active, no number. Unless noted, calls come from the whole dose curve; as a rule, active = well fitted inhibition curve with a large enough effect; inconclusive = small, poorly fitted or top-dose-only effect, or another doubt; inactive = no such curve, though single readings can be large or run the other way.

SMILES | Cycloheximide cs | LmPK inh | Pf growth 48h | Pf growth 96h | Shiga inhibitor
CN(CCOc1ccc(Br)cc1)CC(O)c1ccccc1 (stereo not drawn) | 5.0 | 0.6% | ? | -13.3% | -11.9
O=C1CN(C(=O)CNC(=O)c2ccc(Cl)cc2Cl)CCN1 | -10.0 | 3.9% | 11.9% | 33.0% | -6.2
CCn1ccnc1CN(C)Cc1cn(-c2ccc(C)cc2)nc1-c1ccc(F)cc1 | 3.0 | 1.3% | 0.0% | 18.5% | -4.7
COc1ccc(CNc2ncc(-c3ccc(Cl)cc3)n2C)c(OC)c1OC | -3.4 | -12.5% | -25.8% | 2.94µM* | -4.6
CCOc1ccc(NC(=O)CN2C(=O)C3CCCN3C2=O)cc1 (stereo not drawn) | 15.0* | 0.7% | 35.1% | ? | +
Cc1c(C)c2ccc(OCC(=O)Nc3nccs3)cc2oc1=O | 44.9* | -0.8% | 221.0% | 236.0% | 77.6*
CN(C(=O)CC1C(=O)NCCN1Cc1cccc(F)c1F)C1CC(C)(C)NC(C)(C)C1 (stereo not drawn) | -2.1 | 1.7% | 37.3% | ? | 11.7
O=C1CC(c2ccc(F)cc2)C(n2cncn2)C(O)=C1C1NCCc2ccccc21 (stereo not drawn) | -0.7 | 1.2% | 3.5% | 0.0% | -14.1
CCN(CC)c1ccc(/C=N/N2CC(=O)NC2=S)cc1 | . | . | ? | 3.7µM* | .
Cc1cc(C)c2cc(CN(CCO)C(=O)Nc3ccc(Cl)cc3)c(=O)[nH]c2c1 | 5.5 | 8.2% | 9.28µM* | ? | -19.2
Cc1cccc(NC(=O)NNC(=O)CCc2ccccc2)c1 | -0.4 | 1.4% | 26.9% | ? | -4.2
CCOC(=O)c1ccc(NC(=O)CSc2nc3c(c(=O)n2CC)SC(C)C3)cc1 (stereo not drawn) | -1.8 | 1.4% | 10.4µM* | 9.28µM* | -3.1
O=C(c1ccc(Cn2c(=O)[nH]c3ccccc3c2=O)cc1)N1CCN(c2ccccc2)CC1 | -2.4 | 4.9% | ? | 3.29µM* | 2.6
NC(=O)CC(NC(=O)c1ccccc1)c1ccc(NCCc2ccc(Cl)cc2)c([N+](=O)[O-])c1 (stereo not drawn) | -4.7 | 8.5% | 13.1µM* | ? | -8.1
CC(C)C(OC(=O)c1nsc(Cl)c1Cl)C(=O)NCC1CCCO1 (stereo not drawn) | -4.6 | -7.6% | 26.6% | -8.5% | -4.9
CN(C)c1ccc(-c2nc3ccccn3c2/N=C/c2ccc(Br)cc2)cc1 | 46.3* | -6.2% | ? | -53.9% | 80.2
COc1ccc(NC(=S)N2CCN(S(=O)(=O)c3ccccc3)CC2)cc1 | 7.7 | -4.6% | 8.6% | 10.4µM* | -7.7
c1ccc(CN2CCCC3(CCCN(Cc4nc(CC5CC5)no4)C3)C2)cc1 (stereo not drawn) | 0.9 | 6.5% | -10.7% | 283.4% | -7.8
CCOc1ccc(C(C)(C)C)cc1S(=O)(=O)N1CC(C)OC(C)C1 (stereo not drawn) | -3.1 | 1.3% | 11.7µM* | . | 16.9
O=C(Nc1ccccc1F)N(CCCN1CCOCC1)Cc1cc2cc3c(cc2[nH]c1=O)OCCO3 | -3.8 | ? | ? | 31.8% | 82.0
COc1ccc(NS(=O)(=O)c2cc(NC(=O)c3cccs3)ccc2N2CCCC2)cc1 | 12.3 | 2.6% | -15.4% | ? | 42.8
CCOc1ncccc1-c1nc(-c2cccs2)no1 | 50.0* | 3.8% | . | -8.3% | 60.4*
Cc1c(OCC(=O)N[C@H](C(=O)O)c2ccccc2)ccc2c3c(c(=O)oc12)CCCC3 | -1.3 | -4.5% | 29.6% | 71.8% | 1.2
CCC(Nc1ncnc2ccc(-c3c(C)noc3C)cc12)c1ccccc1 (stereo not drawn) | 11.4 | . | . | . | 3.0
Cc1cc2ncc(-c3ncc(C(F)(F)F)cc3Cl)cn2n1 | 15.1* | ? | 68.3% | 0.7% | 10.1
SMILES | Cycloheximide cs | LmPK inh | Pf growth 48h | Pf growth 96h | Shiga inhibitor
COC(=O)c1ccc(NC(=O)CCc2c(C)nc3ncnn3c2C)cc1 | -3.4 | 0.5% | -10.0% | 13.3% | 13.9
CSc1nc(N(C)NC(=O)c2ccc(Cl)cc2)c2ccccc2n1 | -2.5 | -4.1% | 3.29µM* | 3.7µM* | -10.0
c1ccc(CSc2ccc(-c3cccnc3)nn2)nc1 | 21.0* | -4.3% | 37.2% | 28.0% | 50.4*
COc1ccc(N=Cc2sc3ccccc3c2Cl)cc1 | 25.0* | -5.7% | 32.1% | 32.4% | 13.0
O=C(O)CCCN1C(=O)/C(=C\c2ccccc2OCc2ccccc2)SC1=S | -2.0 | 0.6% | 12.0% | 18.8% | 3.2
O=C(Nc1ccc(OC(=O)c2ccccc2)c(-c2nc3ccccc3s2)c1)c1ccccc1 | -2.0 | 2.1% | 32.5% | 23.7% | 12.0
CCCCC(=O)Nc1ccc2c(c1)nc(CCNC(=O)c1ccco1)n2C | 15.5* | 4.9% | -1.3% | -20.7% | 15.1
Cc1cc(C(=O)Nc2c(F)cc(F)cc2Br)cs1 | 13.7 | -1.5% | 2.9% | 14.7µM* | 10.4
CCN(CC)c1ccc(/C=N/NC(=O)CN2CCCc3ccccc32)cc1 | 0.9 | 1.3% | -23.3% | -26.9% | -11.1
Oc1ccccc1C=NCCN=Cc1ccccc1O | 0.6 | -23.6% | 7.5% | 28.1% | 27.7
Cc1nnc(SCCOc2ccccc2)s1 | 25.7* | 1.3% | 24.9% | 5.3% | 36.5
C/C(=N\NC(=O)c1cccc(N/N=C(\C)c2ccncc2)c1)c1ccncc1 | 15.2 | -2.9% | ? | 8.28µM* | 4.5
COC(=O)CNC(=O)COC(=O)Cc1ccc(Cl)cc1 | -2.4 | 0.3% | ? | 35.4% | -6.3
COc1ccc(Nc2c3c(nc4ccccc24)CCC3)cc1 | -2.8 | -0.4% | ? | -27.7% | -5.2
O=C(/C=C/c1cccc(F)c1)OCC(=O)N1CCCc2ccccc21 | . | . | 9.8% | 13.0% | .
CS(=O)(=O)N1CCN(Cc2ccccc2C(F)(F)F)CC1 | 0.9 | 3.5% | -3.4% | -10.0% | 1.5
Cc1ccccc1CN1CCN(C2CCC2)CC1CCO (stereo not drawn) | 1.1 | 1.8% | 0.7% | 14.7µM* | 18.9
O=C(CSc1nnnn1Cc1ccccc1)Nc1ccccc1 | -4.5 | 1.3% | 2.7% | 80.8% | -7.2
Cc1ccc(NC(=O)CN(C)C(=O)COC(=O)c2ccc(Cl)cc2O)cc1 | . | . | -20.6% | 30.9% | .
COc1ccc(CCOC(=O)c2ccc(NC(=O)CC#N)cc2)cc1 | 41.2* | -9.9% | ? | 0.0% | 30.4
CS(=O)c1ccccc1-c1nc(-c2ccc(Cl)cc2)no1 (stereo not drawn) | 48.3* | -10.1% | i | 193.6% | 65.9*
O=S(=O)(c1cc(Cl)ccc1Cl)N1CCN(Cc2ccc3c(c2)OCO3)CC1 | -2.9 | -1.5% | . | 10.4µM* | -9.5
O=C(c1cc2cc(Cl)ccc2[nH]1)N1CCCCC1 | 24.7* | -6.5% | 20.4% | 3.9% | 26.7
CCN1CCCC1CNc1ncnc2c1[nH]c1ccc(Cl)cc12 (stereo not drawn) | -1.4 | -6.2% | 0.657µM* | 1.47µM* | -4.7
